Results as given in PubChem BioAssay AID799 (SRMLSC, 2007).
Hit rate of the full screen: of about 140,000 compounds, about 840 (0.6%) were called active. The sample holds actives, similar compounds and a random draw of the others, so the mix is not that of the screen. Values without a mark were called inactive.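 The calls were made as follows: active = viability gain under doxorubicin at or above a set limit, the compound median plus 3 SD (cut at about 4.7% in these data); inactive = the rest.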

Test: protection of MRP-1-high cells against doxorubicin toxicity – H69AR cells, CellTiter-Glo, MRP-1 activator project, primary screen (AID 799);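 also: 18-22 h compound pretreatment then 72 h with doxorubicin before readout; 0% = doxorubicin-only wells and 100% = vehicle-treated cells without doxorubicin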
Settings: viability rescue, at 10 µM, stronger effect = higher value

Row | SMILES | viability increase
1 | OC(COc1ccc2c(c1)CCC2)CN1CCN(c2cccc(Cl)c2)CC1 (stereo not given) | -3.05%
2 | COc1ccc(CC(=O)Nc2ccc(C(=O)NC(C)(C)C)cc2)cc1 | 0.14%
3 | COC(=O)CN1C(=S)N(c2ccccc2)C(=O)C1CC(=O)Nc1ccc(Cl)cc1 (stereo not given) | -1.37%
4 | CC(C)(C)C1CCC(OC(=O)CCC(=O)Nc2ccccc2)CC1 (stereo not given) | 3.57%
5 | NC1=NC(=O)C(Cc2cccc(Cl)c2Cl)S1 (stereo not given) | -0.15%
6 | Cc1cccc(C)c1NC(=O)CSc1ccc([N+](=O)[O-])cn1 | -2.01%
7 | COc1ccc(/C=C/C(=O)Nc2ccc3c(c2)OCCO3)cc1OC | -2.17%
8 | Cc1ccc(Oc2cc(NC(=O)CCCn3nc(C)c([N+](=O)[O-])c3C)cc([N+](=O)[O-])c2)cc1 | -2.6%
9 | Cc1scc(C(=O)NNC(=S)NCC(C)C)c1C | 0.83%
10 | COc1ccc2c(c1)C(SCC(=O)NCc1ccccc1)CC(C)(C)O2 (stereo not given) | -1.61%
11 | Cc1ccccc1NC(=O)c1ccccc1NS(=O)(=O)c1cccc2cccnc12 | -3.17%
12 | Cc1ccc(-c2c(C)n([O-])c3c([n+]2=O)CCC3)cc1 | -0.22%
13 | N#C/C(C(=O)N1CCOCC1)=C1/SC(Cc2ccc(F)cc2)C(=O)N1c1ccccc1 (stereo not given) | -0.96%
14 | O=C1NC(=Nc2ccc(Cl)cc2)SC1Cc1cccc(Cl)c1Cl (stereo not given) | 6.35% (active)
15 | Cc1ccc(C(=O)/C=C/Nc2ccc(S(=O)(=O)Nc3onc(C)c3C)cc2)cc1 | -1.44%
16 | COc1cccc(/C=N/NC(=O)c2[nH]nc3c2CCc2ccccc2-3)c1O | -0.29%
17 | Cn1ncc(Br)c1C(=O)NCc1cccs1 | -2.03%
18 | Cc1cc(C(=O)OCC(=O)Nc2ccc(F)c(F)c2)c(C)o1 | 7.91% (active)
19 | CCc1ccc(NC2Nc3cc(C)nn3S2)cc1 (stereo not given) | 1.66%
20 | Cn1cc(C(=O)NCc2ccccc2F)cn1 | -0.72%
21 | O=C(Nc1ccn(Cc2ccccc2F)n1)c1ccc(COc2ccc(Cl)cc2Cl)o1 | 10.6% (active)
22 | Cc1ccc(OCC(=O)OC(C)CN(C)Cc2ccccc2)cc1 (stereo not given) | -1.74%
23 | COc1ccc(Cl)cc1NC(=O)Cn1nc(-c2ccc(C)cc2)n(C)c1=S | -3.24%
24 | CC1(C)CC(=O)C2=C(C1)N=C1SCCC(=O)N1C2c1ccc(C(F)(F)F)cc1 (stereo not given) | 9.27% (active)

Row | SMILES | viability increase
25 | Cc1c(C2=CCN(S(=O)(=O)c3ccc(Cl)cc3)CC2)c2ccccc2n1C | -0.07%
26 | COc1ccc(C(=O)ON=C2c3ccccc3-c3ccccc32)cc1OC | -0.45%
27 | Cc1cccc(-n2ncc3c(N4CCc5ccccc54)ncnc32)c1 | -0.96%
28 | CCN(CC(=O)NCCc1ccccc1)S(=O)(=O)c1ccc(C)cc1 | -2.77%
29 | CCc1nnc(NC(=O)C2CCCN2S(=O)(=O)c2ccccc2)s1 (stereo not given) | 12.4% (active)
30 | COc1cccc(/C(C)=N/Nc2ncc(Cl)cc2Cl)c1 | -1%
31 | Cc1ccc(N2C(=O)C3C(c4ccccc4)(C2=O)C3(c2ccccc2)c2ccccc2)cc1 (stereo not given) | 5.37% (active)
32 | CC1CCc2sc(C(=O)N/N=C/C3CCCCC3)cc2C1 (stereo not given) | -1.48%
33 | CN(C)S(=O)(=O)c1ccc(N2CCCC2=O)c([N+](=O)[O-])c1 | -1.68%
34 | Cc1ccccc1NC(=O)CNc1ccccc1N1CCCCC1 | -3.04%
35 | Cc1noc(C)c1C(=O)OCC(=O)/C=C1\N(C)c2ccccc2C1(C)C | -1.22%
36 | CCOc1ccc(Oc2nc(C)cc(OC)n2)nn1 | 0.08%
37 | CC(C)(C)N(Cc1ccccc1)C(=O)COC(=O)CCc1c[nH]c2ccccc12 | -1.32%
38 | Oc1c(C(c2cccs2)N2CCN(c3ccc(F)cc3)CC2)sc2ncnn12 (stereo not given) | 10.6% (active)
39 | O=S(=O)(NCCSc1ccccn1)c1ccc(Cl)cc1 | 0.85%
40 | COc1ccc(C)cc1NC(=O)CSc1ccc(Cl)cc1 | -1.28%
41 | O=C(NCc1ccccc1Cl)C1CCC(CNc2c(N3CCCCC3)c(=O)c2=O)CC1 (stereo not given) | -1.61%
42 | Cc1ccccc1NC(=O)CSC1=NCCN1 | 5.48% (active)
43 | O=C1CCCC(O)=C1N=Nc1ccc2ncsc2c1 | -2.88%
44 | CCCOc1ccc(Cn2ccnc2)cc1[N+](=O)[O-] | -1.18%
45 | COc1ccc(NC(=O)CC2COc3ccccc3O2)c(OC)c1 (stereo not given) | 4.96% (active)
46 | O=c1cc(CN2CCN(c3cccc(Cl)c3)CC2)c2cc3c(cc2o1)CCCC3 | 6.01% (active)
47 | CCOc1ccc(Nc2nc(Cl)nc(N3CCN(c4ccc(OC)cc4)CC3)n2)cc1 | 1.19%
48 | NC(=O)COc1ccc2c3c(c(=O)oc2c1)CCCCC3 | -0.34%

Row | SMILES | viability increase
49 | Cc1ccc2nc(SCc3cn4c(C)cc(C)nc4n3)[nH]c2c1 | 0%
50 | COc1ccc(-c2csc(NC(=O)CCCc3cccs3)n2)cc1 | 3.87%
51 | Cc1ccc(C(=O)COC(=O)CCCC(=O)NC2CCCCC2)cc1[N+](=O)[O-] | -1.8%
52 | COc1ccc(-c2nn(-c3ccccc3)cc2C(=O)Nc2nc(CC(C)=O)ns2)cc1 | 6.77% (active)
53 | CCN(CC)c1ccc([N+](=O)[O-])cc1C(=O)O | 0.59%
54 | COC(C(=O)NCc1ccccc1C)c1ccccc1 (stereo not given) | -0.37%
55 | COc1ccc(CC(=O)N2N=C(C)CC2(O)C(F)(F)F)cc1 (stereo not given) | -0.45%
56 | Cc1noc(/C=C/N(C)C)c1S(=O)(=O)N1CCCC(C(=O)NCc2ccco2)C1 (stereo not given) | 8.37% (active)
57 | O=C(c1ccco1)N1CCN=C1SCc1cccc(Cl)c1 | 1.42%
58 | Clc1ccc(COn2c(-c3ccc(Cl)cc3Cl)nc3ncccc32)cc1 | -3.46%
59 | CCOC(=O)c1cnc2ccc(F)cc2c1Nc1ccc2c(c1)OCCO2 | -1.56%
60 | CCCc1ccc(-c2c(C)sc(NC(=O)c3ccnn3C)c2C#N)cc1 | -1.28%
61 | O=C(C1CC1)N1CCN=C1SCc1ccc(Cl)cc1 | 4.76% (active)
62 | COc1ccc2nc(NC(=O)[C@@H]3CCCN3C(=O)c3cccs3)sc2c1 | -1.42%
63 | Cc1cccc2cc(CN(C(=O)c3cccs3)c3ccccc3)c(=O)[nH]c12 | -0.07%
64 | CC(O)c1nc2ccccc2n1Cc1ccc([N+](=O)[O-])cc1 (stereo not given) | -1.44%
65 | Cc1ccc(O)c(-c2cc(C(=O)NCc3ccccc3)[nH]n2)c1 | -1.43%
66 | CCOP(=O)(OCC)C(Nc1cccc(C)c1)c1ccc(F)cc1 (stereo not given) | 0.43%
67 | CCc1nnc(NS(=O)(=O)c2ccc(NS(=O)(=O)c3ccccc3)cc2)s1 | -0.5%
68 | CC(NC(=O)COC(=O)C1CCN(S(=O)(=O)c2ccccc2C(F)(F)F)CC1)c1ccccc1 (stereo not given) | -1.86%
69 | Cn1nccc1CNC(=O)c1ccnn1C | 10.8% (active)
70 | Cc1ccc(C(=O)C(=S)N2CCOCC2)cc1 | -2%
71 | Cc1cccc2cc(CN(Cc3cccs3)C(c3nnnn3C3CCCC3)C(C)C)c(=O)[nH]c12 (stereo not given) | -3.53%
72 | Cc1ccc(C(C[N+](=O)[O-])c2c(C)cc3ccccn23)cc1 (stereo not given) | -4.62%

Row | SMILES | viability increase
73 | O=C(CSCc1ccc(Cl)cc1)N1CCCCC1 | 0.74%
74 | COc1cc2c(cc1NC(=O)COC(=O)/C=C/c1ccccc1)oc1ccccc12 | -4.74%
75 | CCCCCC(=O)Nc1ccc(S(=O)(=O)Nc2ccc(Cl)nn2)cc1 | 6.79% (active)
76 | CCCC(=O)Nc1cccc(NC(=S)NC(=O)C(C)Oc2ccc(Cl)cc2Cl)c1 (stereo not given) | -2.06%
77 | Cc1cccnc1NC(=O)CSc1nnc(COc2ccc(C(C)C)cc2)n1C | 0.08%
78 | COc1ccc(N2C(=O)C(CC(=O)Nc3ccc(F)cc3)N(CCc3cccs3)C2=O)cc1 (stereo not given) | 5.39% (active)
79 | O=C1CSC2=NCN(c3ccccc3)CN12 | 8.4% (active)
80 | CCn1nc(C)c(NC(=O)/C=C/c2ccc(OC)c(COc3ccc(Br)cc3)c2)c1C | 3.69%
81 | Cc1ccccc1N/C(SCc1ccc(Cl)cc1)=C(/C#N)C(N)=O | -2.62%
82 | CCN(C(=O)CSc1ncn[nH]1)c1cccc2ccccc12 | 1.04%
83 | CCCN(CC1COc2ccccc2O1)C(=S)Nc1ccc(C)cc1 (stereo not given) | -0.89%
84 | CNC(=O)NC(=O)C(OC(=O)c1cccc(S(=O)(=O)N2CCCCC2)c1)c1ccccc1 (stereo not given) | -2.3%
85 | COc1ccc(-c2nn(-c3ccccc3)cc2C(=O)Nc2nccs2)cc1OC | -4.27%
86 | COc1ccc(NS(=O)(=O)c2ccc(NC(=S)NC(=O)/C=C/c3ccc(C)cc3)cc2)nn1 | -3.16%
87 | O=S(=O)(Nc1ccc(Oc2ncccn2)c(Cl)c1)c1ccc(F)cc1 | -2.28%
88 | CCC(C(=O)OCC(=O)Nc1c(Cl)cc(Cl)cc1Cl)c1ccccc1 (stereo not given) | 0.97%
89 | O=c1[nH]cnc2c1c(-c1ccccc1)cn2-c1ccc(F)cc1 | -1.33%
90 | Cc1cccc2cc(CN(Cc3cccs3)C(=S)NCc3ccco3)c(=O)[nH]c12 | 5.98% (active)
91 | CSCCC(NC(=O)c1cc([N+](=O)[O-])cc([N+](=O)[O-])c1)c1nc2ccccc2[nH]1 (stereo not given) | -3.92%
92 | COc1cc(C(=O)Nc2cc(C(F)(F)F)ccc2N2CCOCC2)ccc1O | -4.55%
93 | COC(=O)c1ccccc1NC(=O)CSc1ccccn1 | -0.18%
94 | C/C(=N/NS(=O)(=O)c1ccccc1)c1ccc(NC(=O)C(F)(F)F)cc1 | -0.61%
95 | CC(C)(C)CC(C)(C)NCC(O)COCCOc1ccc(Br)cc1 (stereo not given) | -4.69%
